Assay [1] is described as follows: qHTS assay to identify small molecule antagonists of the androgen receptor (AR) signaling pathway using the MDA cell line in the presence of 0.5 nM R1881 - cell viability counter screen (AID 1259242). Note: nearly all actives have a fitted effect of over 45% in size. The gist of the method:
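Live-cell protease fluorescence, CellTiter-Fluor, 30 min at 37C. Cells: MDA-kb2, 3,000/well, preincubated 5 hr. Compounds plus 0.5 nM R1881 final, 16 hr, 37C, 0% CO2.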

The target in assay [2] is Estrogen receptor (Homo sapiens) (UniProt P03372). The assay is described as follows: qHTS assay to identify small molecule antagonists of the estrogen receptor alpha (ER-alpha) signaling pathway using the BG1 cell line in the presence of 0.1 nM 17-beta-estradiol (AID 1259244). Note: nearly all actives have a fitted effect of over 50% in size. Note: potency is the fitted concentration of half-maximal effect. The gist of the method: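 Luminescence after ONE-Glo (30 min, room temperature) measured ERE-luciferase activity in VM7Luc4E2 cells treated 22 h with compound and 0.1 nM final 17beta-estradiol as stimulator.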

Assay [3] in a line: qHTS assay to identify small molecule HDAC inhibitors (AID 1259364).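 Note: wild-type HCT-116 cells with endogenous class I/II HDAC activity; top concentration of the series differs between compounds; nearly all actives have a fitted effect of over 45% in size.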 The gist of the method: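 HCT-116 (wild type), 1,500 cells/well, overnight; compound 2 hr 37C 5% CO2; HDAC-Glo I/II reagent 30 min RT; luminescence readout.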
The nature of assay [4]: qHTS assay to identify small molecule HDAC inhibitors - cell viability counter screen (AID 1259365). Note: series mostly up to about 92 µM; nearly all actives have a fitted effect of over 50% in size. Summed up: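 HCT-116 (wild type), 1,500 cells/well, overnight 37C/5% CO2; compound in DMSO 2hr; CellTiter-Glo 30min RT; luminescence read.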
Assay [5] is described as follows: qHTS assay to identify small molecule agonists of the sonic hedgehog signaling (Shh) pathway - cell viability counter screen (AID 1259366). Note: nearly all actives have a fitted effect of over 50% in size. Note: potency is the fitted concentration of half-maximal effect. The gist of the method: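 CellTiter-Fluor fluorescence read-out, 1 hr at 37C, added after 23hr compound exposure. Cells: 3T3 Gli1-Luc, an NIH/3T3 clone with stably integrated Gli1-Luc reporter, plated 4hr before compound.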

The nature of assay [6]: qHTS assay to identify small molecule antagonists of the sonic hedgehog signaling (Shh) pathway - cell viability counter screen (AID 1259367). Note: nearly all actives have a fitted effect of over 55% in size. Note: potency is the fitted concentration of half-maximal effect. The gist of the method: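 Conditioned medium drove Shh signaling in 3T3 Gli1-Luc cells exposed to compounds at 37C and 5% CO2. Viability was determined from CellTiter-Fluor fluorescence, with reagent incubated 1 hr after 23 hr of treatment.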

A short description of assay [7]: qHTS assay to identify small molecule agonists of the sonic hedgehog signaling (Shh) pathway (AID 1259368; calls by dose curve;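 note: NIH/3T3-derived 3T3Gli1-Luc cells carrying a stable Gli1-driven firefly luciferase reporter; series mostly up to about 92 µM; nearly all actives have a fitted effect of over 15% in size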). Summed up: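 Read-out: firefly luciferase luminescence from a Gli1 response element reporter stably integrated in NIH/3T3-derived 3T3Gli1-Luc cells, measured 30 min at room temperature after reagent addition. Compound exposure lasted 24 hr at 37 C, 5% CO2.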

A short description of assay [8]: qHTS assay to identify small molecule agonists of the androgen receptor (AR) signaling pathway in the presence of an antagonist - cell viability counter screen (AID 1259379).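 Note: MDA-kb2 human breast cancer cells carrying an MMTV luciferase reporter; series mostly up to about 92 µM; nearly all actives have a fitted effect of over 25% in size.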 The gist of the method:
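Viability counter screen: CellTiter-Fluor fluorescence, measured in the same wells as the luciferase read-out. MDA-kb2 cells, 3,000/well, with nilutamide at 3.0uM final and compounds at 15 concentrations, 16 hr at 37C, 0% CO2.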

A short description of assay [9]: qHTS assay to identify small molecule agonists of the estrogen receptor beta (ER-beta) signaling pathway - cell viability counter screen (AID 1259380). Note: nearly all actives have a fitted effect of over 30% in size. Note: potency is the fitted concentration of half-maximal effect. The gist of the method:
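Luminescence read-out (CellTiter-Glo, 30 min, room temp) taken in the same wells as the beta-lactamase reporter assay; ER-beta-UAS-bla HEK293T cells exposed to DMSO-dissolved compounds for 16 hr at 37C in 2% charcoal-stripped FBS medium.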

Assay [10] in a line: qHTS assay to identify small molecule antagonists of the estrogen receptor beta (ER-beta) signaling pathway - cell viability counter screen (AID 1259382). Note: series mostly up to about 92 µM; nearly all actives have a fitted effect of over 55% in size. Summed up:
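Luminescent ATP read-out (CellTiter-Glo, 30 min, RT) taken in the same wells as the bla reporter assay. HEK293T ER-beta-UAS-bla cells in 2% charcoal-stripped FBS were exposed to compounds with 1nM E2 for 16 hr at 37C.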

For assay [11], the target named is Estrogen receptor (Homo sapiens) (UniProt P03372). In words: qHTS assay to identify small molecule agonists of the estrogen receptor alpha (ER-alpha) signaling pathway in the presence of an antagonist (AID 1259383; calls by dose curve; note: top concentration of the series differs between compounds; nearly all actives have a fitted effect of over 15% in size). Summed up: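 Luciferase luminescence (ONE-Glo, 30min at room temperature) measured in VM7Luc4E2 cells after 22hr compound exposure at 15 concentrations, with 10.0nM ICI-182,780 final present; cells express endogenous ER-alpha and carry four EREs upstream of luciferase.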

Assay [12] can be described thus: qHTS assay to identify small molecule agonists or antagonists of the thyroid stimulating hormone receptor (TSHR) signaling pathway - wild type cell line counter screen (AID 1259384; calls by dose curve). Summed up:
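Wild-type HEK293 cells were plated 18 h at 37 C/5% CO2, pin-dosed with compound plus Ro20-1724 medium, held 30 min at room temperature, then given cAMP-d2 and anti-cAMP-cryptate; fluorescence was read after 1 h. Fifteen concentrations, triplicate.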

Assay [13] addresses Thyrotropin receptor (Homo sapiens) (UniProt P16473). The assay is described as follows: qHTS assay to identify small molecule antagonists of the thyroid stimulating hormone receptor (TSHR) signaling pathway (AID 1259385; calls by dose curve; note: nearly all actives have a fitted effect of over 20% in size). Summed up:
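TSHR-HEK293 cells were plated and held 18 h at 37C/5% CO2, then given compound plus Ro20-1724 and stimulated with TSH at 1.5 ng/mL final. After 30 min at room temperature, cAMP was detected with cAMP-d2/anti-cAMP-cryptate (1 h) by fluorescence.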

Assay [14] is described as follows: qHTS assay to identify small molecule agonists of the estrogen receptor alpha (ER-alpha) signaling pathway in the presence of an antagonist - cell viability counter screen (AID 1259386).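 Note: series mostly up to about 92 µM; cells exposed to compounds for 22 h at 37 °C before the viability read; nearly all actives have a fitted effect of over 30% in size.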 The gist of the method:
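Read-out: CellTiter-Fluor fluorescence after 1hr reagent incubation, measured in the same wells as the luciferase readout. VM7Luc4E2 cells were exposed to 15 compound concentrations with 10.0nM ICI-182,780 for 22hr at 37C.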

A short description of assay [15]: qHTS assay to identify small molecule antagonists of the sonic hedgehog signaling (Shh) pathway (AID 1259369; calls by dose curve; note: nearly all actives have a fitted effect of over 45% in size; note: potency is the fitted concentration of half-maximal effect). Summed up:
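Luminescence readout: firefly Luc under Gli1 response element in 3T3Gli1-Luc cells (NIH/3T3 clone). Antagonist mode, stimulation by conditioned medium; compound exposure 24hr at 37 C, 5% CO2.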

In assay [16] the target is Estrogen receptor beta (Homo sapiens) (UniProt Q92731). In words: qHTS assay to identify small molecule agonists of the estrogen receptor beta (ER-beta) signaling pathway (AID 1259377; active = well fitted activation curve with a large enough effect in the signal ratio in the repeat runs, not every such curve was filed as active; the % refers to the signal ratio). Summed up: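 Beta-lactamase reporter readout: fluorescence of LiveBLAzer B/G FRET substrate after 2 h at room temperature, following 16 h compound treatment of ER-beta-UAS-bla HEK293T cells at 37C in 2% charcoal-stripped FBS medium.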

Assay [17] shares this target. In words: qHTS assay to identify small molecule antagonists of the estrogen receptor beta (ER-beta) signaling pathway (AID 1259378; active = well fitted inhibition curve with a large enough effect in the signal ratio in the repeat runs, not every such curve was filed as active; the % refers to the signal ratio). The gist of the method:
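ER-beta-UAS-bla HEK293T (GripTite) cells in 2% charcoal-stripped FBS medium were preincubated 6 hr at 37C, dosed with compound, then stimulated with 1 nM E2 (final) for 16 hr; beta-lactamase reporter read by B/G FRET fluorescence after 2 hr substrate loading.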

Each structure is given as a SMILES string. Records with an inconclusive call do not appear. Calls of active or inactive are those of the source. Unless noted, calls come from the whole dose curve; as a rule, active = well fitted curve in the direction sought with a large enough effect in the repeat runs; inconclusive = weak or mixed curves; inactive = no such curve, though single readings can be large; an effect the other way counts as inactive or inconclusive.

Chain of Estrogen receptor beta (Homo sapiens) (Q92731 whole entry, looked up): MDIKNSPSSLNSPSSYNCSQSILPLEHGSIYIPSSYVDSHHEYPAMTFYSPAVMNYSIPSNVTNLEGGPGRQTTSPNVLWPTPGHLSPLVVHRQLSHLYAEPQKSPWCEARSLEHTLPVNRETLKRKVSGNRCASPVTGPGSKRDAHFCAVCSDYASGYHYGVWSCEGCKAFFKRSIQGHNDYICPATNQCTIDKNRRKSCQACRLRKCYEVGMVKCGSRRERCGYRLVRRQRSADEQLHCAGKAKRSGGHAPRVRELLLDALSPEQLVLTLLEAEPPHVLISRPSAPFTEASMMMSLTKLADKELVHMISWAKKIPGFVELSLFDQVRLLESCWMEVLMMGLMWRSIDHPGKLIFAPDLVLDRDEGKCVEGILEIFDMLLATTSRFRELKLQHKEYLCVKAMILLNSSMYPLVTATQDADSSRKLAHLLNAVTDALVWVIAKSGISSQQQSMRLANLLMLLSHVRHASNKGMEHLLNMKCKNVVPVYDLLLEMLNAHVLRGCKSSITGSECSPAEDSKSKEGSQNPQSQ
Chain of Thyrotropin receptor (Homo sapiens) (P16473 whole entry, looked up): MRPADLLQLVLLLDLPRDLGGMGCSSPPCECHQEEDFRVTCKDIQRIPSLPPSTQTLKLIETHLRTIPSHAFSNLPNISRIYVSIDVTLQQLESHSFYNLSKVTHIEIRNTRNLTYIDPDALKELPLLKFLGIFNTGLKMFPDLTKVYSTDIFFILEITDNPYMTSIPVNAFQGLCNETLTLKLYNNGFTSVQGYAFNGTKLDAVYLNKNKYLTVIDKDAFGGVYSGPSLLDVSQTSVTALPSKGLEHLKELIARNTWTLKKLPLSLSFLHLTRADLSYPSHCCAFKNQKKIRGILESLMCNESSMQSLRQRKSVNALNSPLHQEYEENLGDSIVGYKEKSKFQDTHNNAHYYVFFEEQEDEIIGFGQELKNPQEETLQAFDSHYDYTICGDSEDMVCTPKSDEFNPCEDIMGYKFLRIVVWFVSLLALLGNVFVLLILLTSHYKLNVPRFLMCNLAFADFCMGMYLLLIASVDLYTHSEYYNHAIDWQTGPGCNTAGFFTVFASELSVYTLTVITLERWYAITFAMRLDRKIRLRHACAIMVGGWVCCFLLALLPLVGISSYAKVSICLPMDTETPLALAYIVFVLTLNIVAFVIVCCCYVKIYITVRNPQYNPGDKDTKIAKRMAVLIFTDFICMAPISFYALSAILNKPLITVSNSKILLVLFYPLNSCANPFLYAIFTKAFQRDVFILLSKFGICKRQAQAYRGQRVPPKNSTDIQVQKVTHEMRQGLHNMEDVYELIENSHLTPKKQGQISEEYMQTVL
Chain of Estrogen receptor (Homo sapiens) (P03372 whole entry, looked up): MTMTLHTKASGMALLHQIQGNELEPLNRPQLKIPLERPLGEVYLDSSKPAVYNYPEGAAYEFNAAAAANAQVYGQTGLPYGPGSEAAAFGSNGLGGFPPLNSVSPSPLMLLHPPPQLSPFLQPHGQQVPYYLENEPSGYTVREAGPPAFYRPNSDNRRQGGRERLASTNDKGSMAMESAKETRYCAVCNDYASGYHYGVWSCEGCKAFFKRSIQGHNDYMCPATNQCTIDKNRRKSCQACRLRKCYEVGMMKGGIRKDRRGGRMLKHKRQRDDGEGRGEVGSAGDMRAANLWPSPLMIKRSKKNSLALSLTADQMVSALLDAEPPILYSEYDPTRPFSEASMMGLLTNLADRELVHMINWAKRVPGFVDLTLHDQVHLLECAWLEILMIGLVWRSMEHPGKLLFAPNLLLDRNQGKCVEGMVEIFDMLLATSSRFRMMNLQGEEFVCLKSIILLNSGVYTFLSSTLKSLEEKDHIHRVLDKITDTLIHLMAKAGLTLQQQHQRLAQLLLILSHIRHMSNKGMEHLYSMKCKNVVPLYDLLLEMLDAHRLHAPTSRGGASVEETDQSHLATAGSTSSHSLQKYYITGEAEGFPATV

For `CSc1nc(N=[N+]=[N-])nc(NC(C)C)n1`, the result in assay [1], in assay [4] and in [7] was inactive. For the same molecule, the Potency entry in assay [2], in assay [3], in [5], in assay [6], in assay [8] and in assay [9] was “inactive” in each case. The Potency result in assay [10], in [11], in assay [12], in assay [13] and in [14] was “inactive” throughout.

`CC1=C(C(=O)Nc2ccccc2)S(=O)(=O)CCO1`: the result in assay [1], in assay [4] and in assay [7] was inactive. In addition, the Potency in [2] is 48.5 µM (active); in assay [5], 21.7 µM (active); in [6], 27.3 µM (active); in assay [15], 3.06 µM (active). Besides, the Potency entry in assay [3], in [8], in assay [9], in [10], in assay [11] and in assay [12] was “inactive” in each case. Also, the Potency entry in assay [13] was “inactive”.

Regarding `OC(c1ccc(F)cc1)(c1cncnc1)c1ccccc1Cl` (configuration not stated), the result in [1], in assay [4], in assay [7] and in [16] was inactive. In addition, the Potency entry in [2], in [3], in assay [5], in [6], in assay [8] and in assay [9] was “inactive” throughout. Further, the Potency result in [10], in assay [11], in [12] and in assay [13] was “inactive” each time.

Regarding `COC(=O)c1ccccc1S(=O)(=O)NC(=O)N(C)c1nc(C)nc(OC)n1`, the outcome in assay [1], in [4] and in assay [7] was inactive. Besides, the Potency entry in assay [2], in assay [3], in assay [5], in assay [6], in assay [8] and in assay [9] was “inactive” each time. Also, the Potency entry in assay [10], in [11] and in assay [14] was “inactive” each time.

On to `CN1CCC(N(Cc2ccccc2)c2ccccc2)CC1`, for which the outcome in assay [1], in [4], in [7] and in assay [16] was inactive. Further, the Potency result in assay [2], in assay [3], in assay [5], in [6], in assay [8] and in [11] was “inactive” each time. Also, the Potency result in assay [12], in assay [13] and in [14] was “inactive” in each case. In addition, the Potency in assay [15] is 18.8 µM (active); in assay [9], 13.3 µM (active).

`O=C(O)c1cccc(Cl)c1`: the result in assay [1], in assay [4], in [7] and in assay [16] was inactive. For the same molecule, the Potency result in [2], in assay [3], in [5], in [15], in [17] and in [8] was “inactive” throughout. The Potency entry in assay [9], in assay [10], in assay [11], in assay [12], in [13] and in assay [14] was “inactive” each time.

As for `C[N+](C)=CCl`, the result in [1], in [4], in [7] and in assay [16] was inactive. For the same molecule, the Potency entry in assay [2], in assay [3], in assay [5], in assay [15], in assay [8] and in assay [9] was “inactive” each time. Besides, the Potency entry in assay [10], in [11], in assay [12], in assay [13] and in [14] was “inactive” each time.

As for `COc1cc(C[C@@H](C)N)c(OC)cc1C`, the result in assay [1], in assay [4], in [7] and in assay [16] was inactive. The Potency entry in assay [2], in [3], in assay [5], in assay [15], in assay [17] and in assay [8] was “inactive” each time. The Potency entry in [9], in assay [10], in [11], in assay [12], in [13] and in [14] was “inactive” in each case.

As for `O=[N+]([O-])c1ccc2c3c(cccc13)CC2`, the result in [1], in [4], in [7] and in assay [16] was inactive. In addition, the Potency result in [2], in [3], in assay [5], in assay [17], in assay [8] and in assay [9] was “inactive” each time. The Potency result in assay [10], in [11], in assay [12] and in assay [13] was “inactive” throughout. The Potency in assay [15] was 21.7 µM (active).

With `Cc1coc2c1CCC(C)C2` (configuration not stated), the result in assay [1], in [4], in assay [7] and in [16] was inactive. The Potency result in [2], in [3], in [5], in assay [15], in assay [17] and in assay [8] was “inactive” each time. In addition, the Potency result in assay [9], in assay [10], in assay [11], in assay [12], in [13] and in assay [14] was “inactive” throughout.

For `Nc1cnn(-c2ccccc2)c(=O)c1Cl`, the result in assay [1], in assay [4], in [7] and in [16] was inactive. The Potency entry in assay [2], in [3], in assay [5], in assay [15], in assay [17] and in [8] was “inactive” each time. Also, the Potency entry in assay [9], in assay [10], in assay [11], in assay [12] and in [13] was “inactive” each time.

Source of the values: PubChem BioAssay (Tox21).
